# The campaign covered roughly 340,000 compounds. About 6,400 (1.9%) were called active. Where a call stands in place of a potency, no number is given. Inconclusive results (about 4%) are left out. Calls follow the shape of the dose curve; as a rule, active = well fitted falling curve with a large enough effect; inconclusive = small, poorly fitted or top-dose-only effect; inactive = no such curve, though single readings can be large or run the other way. Many of the other results were omitted from the sample, so actives are more common in it than they were.
# Target: ATP-dependent Clp protease proteolytic subunit (Bacillus subtilis (strain 168)) (UniProt P80244)
# Sequence (P80244 whole entry, looked up): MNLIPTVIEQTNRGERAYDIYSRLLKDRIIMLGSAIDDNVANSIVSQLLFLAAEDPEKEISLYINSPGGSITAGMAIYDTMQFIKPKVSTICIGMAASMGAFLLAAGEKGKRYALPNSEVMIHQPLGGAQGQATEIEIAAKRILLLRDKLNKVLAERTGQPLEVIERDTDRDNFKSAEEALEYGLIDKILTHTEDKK
# Experiment: qHTS Assay for Activators of ClpP; also: the source files actives as falling curves though it sought activators and does not explain the sign; nearly all actives have a fitted effect of over 65% in size
# Details: purified B. subtilis ClpP, FRET peptide cleavage, 20 min; series mostly up to 57.5 µM
# Procedure, shortened: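 Buffer: 100 mM Tris/HCl pH8, 100 mM KCl, 0.05% low protease BSA, 2.5% glycerol, 0.01% Tween-20. ClpP 10 microg/mL final; 20 min RT; delta FRET normalized to ADEP and DMSO controls.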
# Potency is read from the fitted curve at half-maximal effect.
row,SMILES,Potency
1,O=C(CSc1nc(Nc2ccc(F)c(F)c2)c2ccccc2n1)c1ccc(Cl)cc1,inactive
2,CC(C)(C)c1ccc(C(=O)C[N+]2(C)CCCc3ccccc32)cc1 (centres undefined),inactive
3,COc1ccc(C(=O)Nc2ccccc2C(=O)N2CCN(c3ccccc3)CC2)cc1,inactive
4,CCOC(=O)[C@]12CCCC=C1N(CCC1=CCCCC1)C(=O)[C@H](CC(=O)N1CCSCC1)C2,inactive
5,CC(C)(C)OC(=O)N(Cc1ccco1)S(=O)(=O)c1ccccc1Br,inactive
6,Cc1nc2ccccc2nc1CC(O)(c1ccccc1)c1ccccc1,inactive
7,O=C(NCc1cccnc1)Nc1ccccc1F,inactive
8,O=C(NCc1ccccc1Cl)c1csc([C@@H]2O[C@H](CO)[C@@H](O)[C@H]2O)n1,inactive
9,CC(C)C(=O)Nc1ccc2c(c1)oc1ccccc12,inactive
10,CCSC1(SCC)N=C(N)C2(C#N)C(c3ccccc3)NC(C)=CC12C#N (centres undefined),15.8 µM (active)
11,CCCNC(=O)C1(C)CCCN(C(=O)c2oc3ccccc3c2C)C1 (centres undefined),inactive
12,Cc1nc2c(C(=O)NCc3ccc4c(c3)OCO4)c[nH]n2c(=O)c1Cc1ccccc1F,31.6 µM (active)
13,COc1cccc(-c2nnc(SCCOc3ccc4c(C)cc(=O)oc4c3)o2)c1,28.2 µM (active)
14,CCC(C)Nc1oc(-c2ccc(COc3ccc(Cl)cc3)o2)nc1C#N (centres undefined),28.2 µM (active)
15,CC1CCN(C(=O)COC(=O)c2cc(=O)[nH]c3ccccc23)CC1,inactive
16,COc1ccc(NC(=O)C2(C)Cc3c(-c4cccc(NC(C)=O)c4)ccnc3O2)cc1OC (centres undefined),inactive
17,COc1cccc(NC(=O)CSc2nnc(-c3cccnc3)o2)c1,inactive
18,CCn1c2ccccc2c2cc(NC(=O)COC(=O)c3cc(S(=O)(=O)N4CCCCC4)ccc3Cl)ccc21,10 µM (active)
19,C[C@@H]1Cn2cnc(C(=O)Nc3ccc(CNC(=O)OC(C)(C)C)cc3)c2C(=O)N1,inactive
20,COc1cc2ccc(C(C)=O)c(O)c2cc1OC,inactive
21,O=C(Nc1cc(-c2nc3ncccc3o2)ccc1Cl)c1ccco1,inactive
22,COc1ccc2c(c1OC)C(=O)N(c1ncn[nH]1)C2,28.2 µM (active)

row,SMILES,Potency
1,CC(=O)OC[C@@H]1CN(Cc2ccccc2)C[C@H](n2cnc3c(NCc4ccco4)ncnc32)O1,inactive
2,CC1=C(C(=O)N2CCOCC2)CC(CC(=O)NCc2cccs2)C(=O)N1CCCN1CCCC1=O (centres undefined),inactive
3,CN(CC(=O)NCCc1ccccn1)S(=O)(=O)c1ccc(Cl)cc1,inactive
4,O=C(NNC(=O)C1CCN(c2ncccn2)CC1)c1ccccc1,inactive
5,O=C(NCCCc1ccccc1)c1ccc2c(c1)sc1nc(-c3ccc(F)cc3)cn12,inactive
6,c1ccc(Cn2nnc3c(N4CCCCC4)ncnc32)cc1,inactive
7,COCC(C)NC(=O)c1ccc(-n2nc(C(F)(F)F)cc2-c2cccs2)cc1 (centres undefined),inactive
8,COC(=O)[C@]12CCCCC=C1N(CCC1=CCCCC1)C(=O)[C@H](CC(=O)NCC1CCCCC1)C2,inactive
9,CCOC(=O)[C@]12CCCC=C1N(Cc1ccc(Cl)cc1Cl)C(=O)[C@H](CC(=O)N1CCCCC1)C2,inactive
10,COC(=O)C1(C(=O)OC)C[C@H](c2ccccc2)N(Cc2ccccc2OC)[C@@H]1c1ccccc1,inactive
11,O=C1CC2(CCCCC2)Oc2ccc(OCC(=O)N3CCOCC3)cc21,10 µM (active)
12,CC(C)(C(=O)NO)c1ccccc1,inactive
13,CC(CCCc1ccccc1)NC(=O)c1nn(-c2ccc(Cl)cc2)nc1CO (centres undefined),31.6 µM (active)
14,COc1ccc(NC(=O)C2Cc3c(-c4ccc(Cl)cc4)ccnc3O2)cc1 (centres undefined),inactive
15,COc1ccc(/C=C/c2ccnc3ccccc23)cc1OC,inactive
16,CCCCCc1c(Cc2ccccc2)ncn1CCc1ccccc1OC,inactive
17,Cc1cc(C)c2cc(C#N)c(N3CCNCC3)nc2c1,inactive
18,Cc1cc(=O)oc2cc(OCC3CC(c4ccccc4Cl)=NO3)ccc12 (centres undefined),28.2 µM (active)
19,O=C(CCCn1c(=O)[nH]c2cc(Cl)ccc2c1=O)NCCN1CCN(c2ccccc2)CC1,inactive
20,COc1cccc(-c2nnc(SCC(=O)N3CCC(C)CC3)o2)c1,inactive
21,CC(C)OCCCNC(=O)c1cc(Sc2ccc(F)cc2)nc2ccccc12,inactive
22,O=C(CSCc1cccs1)N1CCCC1,inactive

row,SMILES,Potency
1,COc1ccc(CC(N)c2csc(NC(=O)Nc3ccc(C(C)C)cc3)n2)cc1 (centres undefined),inactive
2,COc1ccccc1CNC(=O)c1cc(-c2cc(F)ccc2OC)n[nH]1,inactive
3,COc1cccc(C(=O)Nc2ccc(NC(=O)c3ccco3)cn2)c1,14.1 µM (active)
4,COc1ccccc1Nc1cc(C(=O)NCCCN(C)C2CCCCC2)c2ccccc2n1,inactive
5,S=c1[nH]c(=S)c2n[nH]nc2[nH]1,inactive
6,Cc1ccc(-n2nc(C)c(/C=N/NC(=O)c3cccs3)c2Cl)cc1,inactive
7,COCCCNC(=O)c1cccc2c(-c3ccc(O)c(OC)c3)coc12,inactive
8,CSc1ccc(CN2CCC2(C)C(=O)Nc2ccc(C)c(O)c2)cc1 (centres undefined),inactive
9,O=C(c1ccc(N2CCCC2=O)cc1)N1CCN(c2ccc(C(F)(F)F)cc2[N+](=O)[O-])CC1,inactive
10,CCCCCn1nnnc1C1c2ccccc2C(=O)N1Cc1ccco1 (centres undefined),inactive
11,Cc1cc(OCCCN2CCN(Cc3ccccc3)CC2)ccc1[N+](=O)[O-],inactive
12,Cc1nn(CC(=O)O)c(=O)c2cc3cc(F)ccc3n12,28.2 µM (active)
13,Nc1ccc2nn(-c3ccc(Cl)cc3)nc2c1,inactive
14,CN1CCN(C(=O)c2ccc(NC(=O)c3ccc(Br)o3)cc2)CC1,inactive
15,Cc1cc(Cl)ccc1C(=O)C1CCCN(C(=O)c2ccc3c(c2)OCO3)C1 (centres undefined),inactive
16,CC1(C(=O)NS(=O)(=O)c2ccc(C#N)cc2)CCN1C(=O)c1ccc(C2CCCCC2)cc1 (centres undefined),inactive
17,O=C(NCCCN1CCOCC1)c1cnn2c(-c3ccccc3)cc(-c3ccccc3)nc12,15.8 µM (active)
18,Cc1ccccc1NC(=S)N(CCCN1CCOCC1)Cc1cccs1,28.2 µM (active)
19,COC(=O)c1c(NC(=O)c2ccc(Cl)c(Cl)c2)sc2c1CCCC2,inactive
20,COc1ccc(-c2cc(NC=O)c3ncc(-c4ccccc4)n3c2)cc1OC,inactive
